Measured values from PubChem BioAssay AID1619 (SRMLSC, 2009).
Screen size: about 220,000 compounds; about 830 (0.38%) were called active.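 The calls were made as follows: active = compound inhibiting the enzyme by more than half at any dose during confirmatory dose-response retesting; inconclusive = strong single-dose inhibitors picked by rank but not retested; inactive = the rest.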 These entries were drawn from the full list. Measured potencies and affinities stand elsewhere.

target: Leucine aminopeptidase (Plasmodium falciparum (isolate 3D7)) (UniProt Q8IL11); experiment: P. falciparum M17LAP inhibitors, primary screen, biochemical, fluorogenic H-Leu-NHMec substrate, 1536-well (AID 1619); conditions: recombinant M17LAP, H-Leu-NHMec fluorogenic kinetic assay; at 30 µM; hits give high values;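 also: plate controls were full reaction with DMSO carrier for no effect and no enzyme background for full effect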
Sequence (Q8IL11 whole entry, looked up): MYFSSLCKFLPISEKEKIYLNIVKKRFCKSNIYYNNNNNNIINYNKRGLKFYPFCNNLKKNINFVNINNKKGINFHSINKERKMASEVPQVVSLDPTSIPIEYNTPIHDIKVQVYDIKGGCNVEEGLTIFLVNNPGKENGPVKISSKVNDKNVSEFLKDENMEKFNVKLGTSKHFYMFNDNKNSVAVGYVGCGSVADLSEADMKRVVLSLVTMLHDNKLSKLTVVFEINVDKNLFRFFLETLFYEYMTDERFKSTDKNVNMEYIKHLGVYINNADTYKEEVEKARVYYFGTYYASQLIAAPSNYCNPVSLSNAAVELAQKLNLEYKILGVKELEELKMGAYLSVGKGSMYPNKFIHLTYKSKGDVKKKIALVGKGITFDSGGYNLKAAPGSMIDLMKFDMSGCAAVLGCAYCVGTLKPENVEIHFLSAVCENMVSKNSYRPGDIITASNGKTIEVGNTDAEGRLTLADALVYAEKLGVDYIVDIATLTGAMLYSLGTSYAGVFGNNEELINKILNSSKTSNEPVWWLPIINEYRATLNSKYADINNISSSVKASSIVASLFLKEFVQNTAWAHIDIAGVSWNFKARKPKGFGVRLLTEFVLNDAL

inhibition, inactive:
CCOC(=O)NC(=O)C(=CNc1ccccc1OC)C(=O)NC(=O)OCC 22.1%, O=[N+]([O-])c1ccc([C@H](O)[C@H](CO)N=Cc2ccccc2O)cc1 3.71%, CCNC(=O)CC1C(=O)N(c2ccccc2)C(=O)N1Cc1ccc(OC)cc1 (configuration not stated) -7.36%, Cc1c(-c2nnc(-c3ccc(C(F)(F)F)cc3)o2)cnn1-c1ccccc1 -4.2%, CC(=C\c1ccccc1)/C=C1/SC(=O)N(CCCC(=O)Nc2ccc(C(=O)O)cc2)C1=O 52.8%, CC(/C=C1\SC(=S)N(CC(=O)O)C1=O)=C\c1ccccc1 19.7%, CCCC1CCc2c(sc(NC(=O)OCC)c2C#N)C1 (configuration not stated) -10%, CC(=O)Nc1sc2c(c1C#N)CCC(C)C2 (configuration not stated) -3.55%, Cc1cc(C(=O)Nc2sc3c(c2C#N)CCC(C(C)(C)C)C3)no1 (configuration not stated) -3.46%, CN1CCN(CC(=O)Nc2sc3c(c2C#N)CCC(C(C)(C)C)C3)CC1 (configuration not stated) -2.54%, CCCn1ncc(CN2CCN(Cc3ccsc3)C(CCO)C2)c1C (configuration not stated) -4.96%, Cc1ccc(Nc2ccc(-n3ccnc3)nn2)cc1C 1.15%, CCCCNC(=O)N1CCN(C(=O)C2CCCO2)CC1 (configuration not stated) -0.24%, C=C(C)COc1ccc2oc(C)c(C(=O)OCCOC)c2c1 -2.33%, CCCCOc1ccc(N(CC(=O)NCC2CCCO2)C(=O)CCC(=O)Nc2nccs2)cc1 (configuration not stated) -11.6%, CCOc1ccc(NC(=O)C2CC(=O)NC(N3CCc4ccccc43)=N2)cc1 (configuration not stated) 13.4%, CCC(=O)Nc1ccc(Br)c(Cl)c1 -2.61%, O=C(CSc1nccc(-c2cccs2)n1)Nc1ccc(F)c(Cl)c1 8.92%, Nc1cc(=O)[nH]c(SCC(=O)Nc2ccc(F)c(Cl)c2)n1 45.2%, CCCC(=O)Nc1ccc2c(c1)c1ccccc1n2CC -0.99%, CCn1c2ccccc2c2cc(NC(=O)CC(C)=O)ccc21 -12.3%, O=C(CSc1nccc(=O)[nH]1)Nc1ccc(F)c([N+](=O)[O-])c1 31.4%, CN(C)S(=O)(=O)c1cccc(NC(=S)NCCCn2ccnc2)c1 2.61%, Cn1nnc2cc(C(=O)N3CCC(c4ccccc4)C3)ccc21 (configuration not stated) 9.75%, O=C(COc1ccc(/C=N/NC(=O)c2ccc(O)cc2)cc1)Nc1cccc([N+](=O)[O-])c1 -2.3%, CNC(=S)Nc1cccc(Cl)c1C 0.94%, CCn1c(Cc2ccccc2)nnc1SCc1ccc([N+](=O)[O-])cc1 -12%
